Consider one molecule from ChEMBL document CHEMBL1961873, “Compounds: GSK PKIS; Assays: Nanosyn kinase panel” (2012).

The target in experiment [1] is Sphingosine kinase 1 (Homo sapiens) (UniProt Q9NYA1). The following applies: at 1 µM.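 Further: mean SPHK1 inhibition value reported from the GSK PKIS kinase panel screen.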
For experiment [2], the target named is T1, Sphingosine kinase 2 (Homo sapiens) (UniProt Q9NRA0).
T1 sequence (whole entry): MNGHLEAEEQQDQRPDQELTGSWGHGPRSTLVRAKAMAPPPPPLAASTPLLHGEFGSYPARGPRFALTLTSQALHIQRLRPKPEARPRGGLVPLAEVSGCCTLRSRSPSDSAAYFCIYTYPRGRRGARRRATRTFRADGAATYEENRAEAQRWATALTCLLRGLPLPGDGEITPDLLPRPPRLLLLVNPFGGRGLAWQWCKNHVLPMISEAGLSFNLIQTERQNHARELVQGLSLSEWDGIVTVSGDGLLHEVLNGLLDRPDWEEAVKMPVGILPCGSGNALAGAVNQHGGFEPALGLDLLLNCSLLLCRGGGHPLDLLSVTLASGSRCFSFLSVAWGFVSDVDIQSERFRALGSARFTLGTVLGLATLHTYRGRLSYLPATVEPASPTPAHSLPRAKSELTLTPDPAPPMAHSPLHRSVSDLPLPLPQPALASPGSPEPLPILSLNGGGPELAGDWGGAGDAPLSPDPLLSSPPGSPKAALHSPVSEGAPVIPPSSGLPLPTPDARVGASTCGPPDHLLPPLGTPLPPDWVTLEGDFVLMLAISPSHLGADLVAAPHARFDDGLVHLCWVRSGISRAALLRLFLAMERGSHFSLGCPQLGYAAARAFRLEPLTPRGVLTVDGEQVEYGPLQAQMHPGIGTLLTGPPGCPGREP
The following applies: at 0.1 µM.

In experiment [3] the target is T1, Sphingosine kinase 2 (Homo sapiens). The following applies: at 1 µM.
Experiment [4] has as its target Casein kinase II subunit alpha (Homo sapiens) (UniProt P68400). The following applies: at 0.1 µM.
Experiment [5] has the same target. The following applies: at 1 µM.
The target of experiment [6] is T2, Inhibitor of nuclear factor kappa-B kinase subunit alpha (Homo sapiens) (UniProt O15111).
T2 sequence (whole entry): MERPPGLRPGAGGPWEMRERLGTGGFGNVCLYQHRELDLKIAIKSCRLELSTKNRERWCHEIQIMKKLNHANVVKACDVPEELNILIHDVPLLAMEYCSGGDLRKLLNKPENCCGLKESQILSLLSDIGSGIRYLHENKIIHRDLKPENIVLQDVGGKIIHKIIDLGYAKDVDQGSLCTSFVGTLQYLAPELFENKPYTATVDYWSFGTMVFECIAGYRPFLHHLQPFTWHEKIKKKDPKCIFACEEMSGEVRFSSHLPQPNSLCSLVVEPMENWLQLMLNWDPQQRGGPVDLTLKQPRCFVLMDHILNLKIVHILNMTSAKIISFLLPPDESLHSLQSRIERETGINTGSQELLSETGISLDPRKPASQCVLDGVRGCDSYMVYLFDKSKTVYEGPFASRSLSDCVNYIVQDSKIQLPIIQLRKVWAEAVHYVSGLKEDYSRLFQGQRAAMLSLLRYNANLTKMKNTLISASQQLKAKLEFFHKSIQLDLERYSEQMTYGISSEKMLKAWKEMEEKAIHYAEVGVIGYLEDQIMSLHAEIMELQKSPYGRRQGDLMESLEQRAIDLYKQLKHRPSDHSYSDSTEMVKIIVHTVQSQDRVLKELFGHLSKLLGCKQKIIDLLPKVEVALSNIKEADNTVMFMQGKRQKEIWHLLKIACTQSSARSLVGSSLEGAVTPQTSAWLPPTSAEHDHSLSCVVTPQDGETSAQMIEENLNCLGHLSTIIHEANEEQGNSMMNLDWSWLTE
The following applies: at 0.1 µM.

In experiment [7] the target is T2, Inhibitor of nuclear factor kappa-B kinase subunit alpha (Homo sapiens). The following applies: at 1 µM.
Experiment [8] concerns the target T3, Inhibitor of nuclear factor kappa-B kinase subunit beta (Homo sapiens) (UniProt O14920).
T3 sequence (whole entry): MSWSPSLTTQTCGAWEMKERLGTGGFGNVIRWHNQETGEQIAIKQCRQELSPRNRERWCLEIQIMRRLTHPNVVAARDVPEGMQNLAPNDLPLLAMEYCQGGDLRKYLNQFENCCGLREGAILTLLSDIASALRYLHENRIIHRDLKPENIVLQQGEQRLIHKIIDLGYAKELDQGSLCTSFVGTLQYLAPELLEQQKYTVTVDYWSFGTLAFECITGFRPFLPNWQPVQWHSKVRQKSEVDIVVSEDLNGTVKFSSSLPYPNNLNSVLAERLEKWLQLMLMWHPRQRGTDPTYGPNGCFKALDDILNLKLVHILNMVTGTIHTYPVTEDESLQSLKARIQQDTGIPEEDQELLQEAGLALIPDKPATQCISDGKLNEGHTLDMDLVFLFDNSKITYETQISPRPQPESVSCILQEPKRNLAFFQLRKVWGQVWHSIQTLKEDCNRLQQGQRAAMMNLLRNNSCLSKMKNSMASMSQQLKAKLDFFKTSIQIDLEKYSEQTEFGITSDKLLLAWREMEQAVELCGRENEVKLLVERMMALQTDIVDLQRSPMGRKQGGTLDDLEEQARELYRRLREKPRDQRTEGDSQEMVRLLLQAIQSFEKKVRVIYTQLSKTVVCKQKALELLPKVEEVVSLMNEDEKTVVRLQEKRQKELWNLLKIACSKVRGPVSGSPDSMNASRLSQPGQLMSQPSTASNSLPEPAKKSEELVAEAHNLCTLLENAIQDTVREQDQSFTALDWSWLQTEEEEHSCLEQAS
The following applies: at 0.1 µM.

In experiment [9] the target is T3, Inhibitor of nuclear factor kappa-B kinase subunit beta (Homo sapiens). The following applies: at 1 µM.
The target of experiment [10] is T4, Inhibitor of nuclear factor kappa-B kinase subunit epsilon (Homo sapiens) (UniProt Q14164).
T4 sequence (whole entry): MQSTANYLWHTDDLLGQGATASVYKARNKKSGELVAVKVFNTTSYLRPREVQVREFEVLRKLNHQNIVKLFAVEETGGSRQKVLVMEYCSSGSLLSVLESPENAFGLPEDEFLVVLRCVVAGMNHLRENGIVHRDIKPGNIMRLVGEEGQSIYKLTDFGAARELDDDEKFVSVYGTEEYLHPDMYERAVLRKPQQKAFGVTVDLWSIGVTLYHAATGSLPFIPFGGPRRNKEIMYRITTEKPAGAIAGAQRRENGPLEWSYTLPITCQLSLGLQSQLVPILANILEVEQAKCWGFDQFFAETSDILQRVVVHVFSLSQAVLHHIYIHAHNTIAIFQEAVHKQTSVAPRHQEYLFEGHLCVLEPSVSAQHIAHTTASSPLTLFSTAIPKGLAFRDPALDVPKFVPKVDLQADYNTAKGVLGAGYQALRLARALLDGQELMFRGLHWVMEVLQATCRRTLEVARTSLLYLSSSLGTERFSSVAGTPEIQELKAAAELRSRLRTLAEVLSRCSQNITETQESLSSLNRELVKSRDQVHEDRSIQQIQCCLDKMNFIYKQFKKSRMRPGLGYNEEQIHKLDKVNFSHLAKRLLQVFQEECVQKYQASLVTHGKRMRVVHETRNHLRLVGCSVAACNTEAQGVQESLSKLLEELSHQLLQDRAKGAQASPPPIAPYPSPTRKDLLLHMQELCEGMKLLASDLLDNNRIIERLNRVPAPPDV
The following applies: at 0.1 µM.

The target in experiment [11] is T4, Inhibitor of nuclear factor kappa-B kinase subunit epsilon (Homo sapiens). The following applies: at 1 µM.
In experiment [12] the target is T5, Serine/threonine-protein kinase Nek1 (Homo sapiens) (UniProt Q96PY6).
T5 sequence (whole entry): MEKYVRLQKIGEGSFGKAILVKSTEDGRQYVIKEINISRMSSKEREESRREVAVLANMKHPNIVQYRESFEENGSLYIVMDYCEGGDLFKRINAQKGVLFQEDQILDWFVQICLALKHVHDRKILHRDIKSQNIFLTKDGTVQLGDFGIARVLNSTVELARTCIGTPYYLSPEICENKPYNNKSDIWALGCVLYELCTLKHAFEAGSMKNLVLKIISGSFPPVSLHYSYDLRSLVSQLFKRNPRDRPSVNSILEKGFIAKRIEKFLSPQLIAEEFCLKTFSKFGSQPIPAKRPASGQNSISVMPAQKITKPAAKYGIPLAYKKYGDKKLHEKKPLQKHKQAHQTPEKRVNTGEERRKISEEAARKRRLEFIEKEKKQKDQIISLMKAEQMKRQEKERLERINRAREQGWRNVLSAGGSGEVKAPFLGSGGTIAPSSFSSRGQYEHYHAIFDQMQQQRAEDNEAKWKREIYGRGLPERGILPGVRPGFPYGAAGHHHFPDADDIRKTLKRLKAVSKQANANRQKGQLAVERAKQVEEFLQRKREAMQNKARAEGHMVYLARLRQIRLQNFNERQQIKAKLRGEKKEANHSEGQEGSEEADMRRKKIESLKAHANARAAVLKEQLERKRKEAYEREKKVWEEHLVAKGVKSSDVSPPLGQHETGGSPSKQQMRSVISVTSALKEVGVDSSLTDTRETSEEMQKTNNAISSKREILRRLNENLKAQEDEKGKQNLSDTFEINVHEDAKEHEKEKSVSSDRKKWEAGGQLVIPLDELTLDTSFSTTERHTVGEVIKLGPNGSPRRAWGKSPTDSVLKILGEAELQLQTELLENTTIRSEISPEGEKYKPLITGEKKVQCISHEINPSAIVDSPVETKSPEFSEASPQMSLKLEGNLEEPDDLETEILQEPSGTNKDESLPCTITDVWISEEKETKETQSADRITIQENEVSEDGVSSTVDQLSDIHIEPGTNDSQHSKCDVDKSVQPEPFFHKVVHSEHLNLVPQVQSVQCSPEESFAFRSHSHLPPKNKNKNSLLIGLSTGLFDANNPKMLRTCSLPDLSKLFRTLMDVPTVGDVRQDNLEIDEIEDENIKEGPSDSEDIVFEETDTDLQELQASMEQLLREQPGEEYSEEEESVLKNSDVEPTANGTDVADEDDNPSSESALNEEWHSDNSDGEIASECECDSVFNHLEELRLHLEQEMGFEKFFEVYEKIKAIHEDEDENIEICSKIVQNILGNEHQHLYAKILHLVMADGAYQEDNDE
The following applies: at 0.1 µM.

In experiment [13] the target is T5, Serine/threonine-protein kinase Nek1 (Homo sapiens). The following applies: at 1 µM.
Experiment [14] concerns the target T6, Serine/threonine-protein kinase Nek2 (Homo sapiens) (UniProt P51955).
T6 sequence (whole entry): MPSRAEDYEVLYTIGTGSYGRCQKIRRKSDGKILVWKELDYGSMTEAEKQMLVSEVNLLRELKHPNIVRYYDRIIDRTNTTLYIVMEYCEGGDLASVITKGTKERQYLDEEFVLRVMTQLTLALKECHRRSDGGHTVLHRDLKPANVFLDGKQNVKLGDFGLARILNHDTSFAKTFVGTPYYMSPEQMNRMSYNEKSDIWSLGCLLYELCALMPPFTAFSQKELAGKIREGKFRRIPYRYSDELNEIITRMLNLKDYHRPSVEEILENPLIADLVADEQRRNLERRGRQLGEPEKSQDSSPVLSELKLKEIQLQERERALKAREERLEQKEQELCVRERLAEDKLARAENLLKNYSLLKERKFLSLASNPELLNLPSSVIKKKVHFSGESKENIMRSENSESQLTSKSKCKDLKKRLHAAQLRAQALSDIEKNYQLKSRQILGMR
The following applies: at 0.1 µM.

Experiment [15] deals with T6, Serine/threonine-protein kinase Nek2 (Homo sapiens). The following applies: at 1 µM.
Experiment [16] deals with Serine/threonine-protein kinase Nek6 (Homo sapiens) (UniProt Q9HC98). The following applies: at 0.1 µM.
Sequence of Serine/threonine-protein kinase Nek6 (Homo sapiens) (Q9HC98 whole entry): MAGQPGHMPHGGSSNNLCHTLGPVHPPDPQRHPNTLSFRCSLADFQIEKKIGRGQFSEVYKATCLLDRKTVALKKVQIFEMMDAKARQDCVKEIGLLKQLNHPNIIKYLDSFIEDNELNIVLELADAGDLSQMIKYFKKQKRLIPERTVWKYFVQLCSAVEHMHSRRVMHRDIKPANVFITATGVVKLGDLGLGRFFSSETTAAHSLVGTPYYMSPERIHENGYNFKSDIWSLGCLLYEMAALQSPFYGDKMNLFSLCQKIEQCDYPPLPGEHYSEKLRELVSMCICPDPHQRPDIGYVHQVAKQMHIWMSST
The target is the same in experiment [17]. The following applies: at 1 µM.
Experiment [18] deals with Serine/threonine-protein kinase Nek7 (Homo sapiens) (UniProt Q8TDX7). The following applies: at 0.1 µM.
Sequence of Serine/threonine-protein kinase Nek7 (Homo sapiens) (Q8TDX7 whole entry, looked up): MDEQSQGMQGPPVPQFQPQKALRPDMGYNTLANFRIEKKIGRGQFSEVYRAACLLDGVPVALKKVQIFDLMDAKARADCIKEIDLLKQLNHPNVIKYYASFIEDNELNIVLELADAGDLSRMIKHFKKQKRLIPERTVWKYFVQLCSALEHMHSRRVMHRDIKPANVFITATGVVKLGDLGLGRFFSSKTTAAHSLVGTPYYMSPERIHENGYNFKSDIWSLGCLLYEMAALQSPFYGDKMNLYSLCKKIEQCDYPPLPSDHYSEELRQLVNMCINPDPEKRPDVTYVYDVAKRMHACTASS
The target is the same in experiment [19]. The following applies: at 1 µM.
The target in experiment [20] is T7, Serine/threonine-protein kinase Nek9 (Homo sapiens) (UniProt Q8TD19).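 Further: reported value is the mean percent inhibition of NEK9.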
T7 sequence (whole entry): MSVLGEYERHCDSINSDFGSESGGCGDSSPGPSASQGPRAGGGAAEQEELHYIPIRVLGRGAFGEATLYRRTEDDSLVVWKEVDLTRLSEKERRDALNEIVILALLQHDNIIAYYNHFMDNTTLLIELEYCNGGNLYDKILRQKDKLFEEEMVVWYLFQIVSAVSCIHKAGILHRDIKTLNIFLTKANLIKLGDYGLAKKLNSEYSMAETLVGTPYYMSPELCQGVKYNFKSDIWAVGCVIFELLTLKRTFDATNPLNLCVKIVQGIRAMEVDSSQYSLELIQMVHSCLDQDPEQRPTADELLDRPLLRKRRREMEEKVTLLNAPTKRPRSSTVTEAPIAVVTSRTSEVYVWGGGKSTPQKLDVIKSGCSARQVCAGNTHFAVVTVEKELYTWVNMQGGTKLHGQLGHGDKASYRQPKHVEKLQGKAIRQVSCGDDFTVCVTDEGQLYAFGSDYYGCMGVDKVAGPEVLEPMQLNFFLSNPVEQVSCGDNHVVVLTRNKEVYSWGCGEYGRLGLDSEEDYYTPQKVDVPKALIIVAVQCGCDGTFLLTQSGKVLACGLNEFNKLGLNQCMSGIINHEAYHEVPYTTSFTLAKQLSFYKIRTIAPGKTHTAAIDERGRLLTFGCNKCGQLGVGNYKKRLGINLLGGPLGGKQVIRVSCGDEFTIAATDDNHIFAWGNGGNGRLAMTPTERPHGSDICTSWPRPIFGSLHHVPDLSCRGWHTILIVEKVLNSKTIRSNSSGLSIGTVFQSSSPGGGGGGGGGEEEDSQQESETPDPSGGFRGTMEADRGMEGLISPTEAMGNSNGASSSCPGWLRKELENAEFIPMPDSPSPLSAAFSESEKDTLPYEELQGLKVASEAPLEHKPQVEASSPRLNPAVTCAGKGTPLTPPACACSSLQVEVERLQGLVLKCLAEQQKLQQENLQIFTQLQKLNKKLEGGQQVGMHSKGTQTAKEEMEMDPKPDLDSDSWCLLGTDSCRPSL
The following applies: at 0.1 µM.

Sequence of Casein kinase II subunit alpha (Homo sapiens) (P68400 whole entry, looked up): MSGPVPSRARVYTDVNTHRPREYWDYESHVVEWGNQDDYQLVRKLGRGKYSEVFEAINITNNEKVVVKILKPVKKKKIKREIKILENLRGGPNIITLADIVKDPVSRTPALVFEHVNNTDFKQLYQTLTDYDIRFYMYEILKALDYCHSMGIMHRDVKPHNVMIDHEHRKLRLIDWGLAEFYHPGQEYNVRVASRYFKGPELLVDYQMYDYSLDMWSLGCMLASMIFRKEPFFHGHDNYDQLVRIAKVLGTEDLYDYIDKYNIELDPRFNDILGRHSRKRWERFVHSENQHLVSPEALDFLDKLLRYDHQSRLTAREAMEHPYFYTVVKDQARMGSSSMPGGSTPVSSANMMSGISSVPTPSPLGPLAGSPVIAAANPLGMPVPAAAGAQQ
Sequence of Sphingosine kinase 1 (Homo sapiens) (Q9NYA1 whole entry): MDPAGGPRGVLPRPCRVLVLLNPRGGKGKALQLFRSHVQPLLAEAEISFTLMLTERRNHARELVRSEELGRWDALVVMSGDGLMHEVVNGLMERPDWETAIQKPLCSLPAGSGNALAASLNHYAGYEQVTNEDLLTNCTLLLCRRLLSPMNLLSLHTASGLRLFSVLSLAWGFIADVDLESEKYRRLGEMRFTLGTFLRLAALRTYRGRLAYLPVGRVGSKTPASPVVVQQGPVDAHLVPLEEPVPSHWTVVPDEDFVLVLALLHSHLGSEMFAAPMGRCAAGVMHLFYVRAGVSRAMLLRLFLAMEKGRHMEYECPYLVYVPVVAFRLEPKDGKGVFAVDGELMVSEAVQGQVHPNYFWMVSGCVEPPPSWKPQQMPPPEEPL

In the case of `Fc1ccc(Nc2nccc(-c3c(-c4ccc(C(F)(F)F)cc4)nn4ncccc34)n2)cc1F`, the inhibition (usually the drop in the measured response relative to a control, in per cent) in [1] was -1.66%; in experiment [2] it was -0.99%; in experiment [3] it was -0.13%; in experiment [4] it was 2.02%; in [5], 1.28%; in [6], 9.17%. For the same molecule, the inhibition came to 4.1% in [7]; 5.58% in [8]; 3.19% in [9]; 2.59% in experiment [10]; 4.2% in experiment [11]; 1.24% in [12]. The inhibition in experiment [13] was 1.72%; in [14], 4.93%; in [15], 4.4%; in [16] it was -0.59%; in experiment [17], 0.48%; in [18] it was 3.33%. In addition, the inhibition in experiment [19] stood at 2.76%; in [20], 4.79%.
